Laboratory results: PubChem BioAssay (NCATS)
Several values for one entry are separate records, joined by “and”; a condition that tells them apart may be missing. Equal values may be shown once. Records with an inconclusive call do not appear. Activity calls are given as the source filed them. Unless noted, calls come from the whole dose curve.

Experiments:
[1] = biological target: Bile acid receptor (Homo sapiens) (UniProt Q96RI1); test: qHTS assay for small molecule agonists of farnesoid X receptor signaling (AID 588527); conditions: HEK293T FXR-UAS-bla, beta-lactamase ratio, 16 h; stronger effect = higher value;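 note: series mostly up to about 77 µM; 0% = vehicle basal and 100% = reference agonist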
Chain of Bile acid receptor (Homo sapiens) (Q96RI1 whole entry, looked up): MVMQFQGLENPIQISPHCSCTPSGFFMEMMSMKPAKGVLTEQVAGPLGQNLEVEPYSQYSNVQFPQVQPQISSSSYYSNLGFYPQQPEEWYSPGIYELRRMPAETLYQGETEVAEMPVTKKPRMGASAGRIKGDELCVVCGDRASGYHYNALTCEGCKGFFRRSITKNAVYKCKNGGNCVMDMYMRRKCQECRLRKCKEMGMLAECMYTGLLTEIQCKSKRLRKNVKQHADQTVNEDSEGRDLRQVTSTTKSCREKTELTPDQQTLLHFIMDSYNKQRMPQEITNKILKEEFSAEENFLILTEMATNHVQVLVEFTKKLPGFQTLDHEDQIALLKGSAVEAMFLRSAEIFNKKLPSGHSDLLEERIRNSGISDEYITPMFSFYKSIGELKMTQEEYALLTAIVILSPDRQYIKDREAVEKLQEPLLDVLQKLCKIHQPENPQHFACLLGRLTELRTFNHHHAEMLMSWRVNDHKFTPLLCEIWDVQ
Procedure, shortened: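 FXR-UAS-bla HEK293T, 10% dialyzed FBS; cpds up to 92 uM titration, 16 h 37 C; CCF4 dye 2 h RT; fluorescence. Normalized to chenodeoxycholic acid 100 uM (100%) and DMSO (0%); Hill fit gives EC50, efficacy.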

[2] = biological target: Glucocorticoid receptor (Homo sapiens) (UniProt P04150); test: qHTS assay for small molecule agonists of glucocorticoid receptor signaling (AID 588532; active = well fitted curve in the direction sought with a large enough effect in the signal ratio, with a control signal flat; the % refers to the signal ratio;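 note: 100% = dexamethasone at 0.1 µM and 0% = DMSO only wells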); conditions: HeLa MMTV-bla, beta-lactamase ratio, agonist, 18 h; stronger effect = higher value; percent of dexamethasone control, DMSO zero
Chain of Glucocorticoid receptor (Homo sapiens) (P04150 whole entry, looked up): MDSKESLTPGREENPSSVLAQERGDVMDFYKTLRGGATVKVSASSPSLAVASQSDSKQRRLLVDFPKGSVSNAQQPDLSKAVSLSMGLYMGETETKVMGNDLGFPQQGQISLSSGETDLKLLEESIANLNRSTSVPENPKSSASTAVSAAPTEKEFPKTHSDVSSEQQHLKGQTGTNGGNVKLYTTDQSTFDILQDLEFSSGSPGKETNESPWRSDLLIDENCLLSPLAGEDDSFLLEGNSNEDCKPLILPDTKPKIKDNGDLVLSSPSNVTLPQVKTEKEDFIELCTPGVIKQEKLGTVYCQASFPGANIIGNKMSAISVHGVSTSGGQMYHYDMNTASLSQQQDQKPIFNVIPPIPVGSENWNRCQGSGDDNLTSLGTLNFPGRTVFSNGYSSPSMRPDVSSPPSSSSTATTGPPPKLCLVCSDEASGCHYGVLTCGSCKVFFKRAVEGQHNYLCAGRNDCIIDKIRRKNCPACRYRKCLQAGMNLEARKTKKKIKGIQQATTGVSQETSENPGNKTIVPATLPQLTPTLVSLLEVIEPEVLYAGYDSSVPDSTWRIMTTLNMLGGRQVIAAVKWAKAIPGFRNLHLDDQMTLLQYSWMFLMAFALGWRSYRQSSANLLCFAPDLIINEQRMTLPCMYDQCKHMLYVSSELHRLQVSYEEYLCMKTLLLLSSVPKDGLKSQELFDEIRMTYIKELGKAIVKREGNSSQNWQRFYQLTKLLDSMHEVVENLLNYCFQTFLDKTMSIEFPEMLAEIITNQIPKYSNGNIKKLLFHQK
Procedure, shortened: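 MMTV-bla HeLa beta-lactamase reporter cells in 1% charcoal/dextran FBS medium, compounds up to 92 uM for 18 h at 37 C, CCF4 readout; normalized to 0.1 uM dexamethasone (100%), EC50 and efficacy from Hill fits.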

[3] = biological target: Glucocorticoid receptor (Homo sapiens) (UniProt P04150); test: qHTS assay for small molecule antagonists of glucocorticoid receptor signaling (AID 588533; active = well fitted inhibition curve with a large enough effect in the signal ratio, with a control signal flat, not every such curve was filed as active; the % refers to the signal ratio; note: % is set by controls: 0 for no effect and ±100 for the full control effect)
Procedure, shortened: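 Antagonist-mode qHTS: compound titrations added to GRE-bla HeLa cells, then dexamethasone 2 nM final; 18 h, 37 C. CCF4 FRET fluorescence normalized to dexamethasone and DMSO; IC50 from Hill fit.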

[4] = biological target: Peroxisome proliferator-activated receptor gamma (Homo sapiens) (UniProt P37231); test: qHTS assay for small molecule agonists of peroxisome proliferator-activated receptor gamma signaling (AID 588536; active = well fitted curve in the direction sought with a large enough effect in the signal ratio, with a control signal flat, not every such curve was filed as active; the % refers to the signal ratio;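 note: 0% = DMSO basal wells and 100% = rosiglitazone at 2 µM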)
Chain of Peroxisome proliferator-activated receptor gamma (Homo sapiens) (P37231 whole entry, looked up): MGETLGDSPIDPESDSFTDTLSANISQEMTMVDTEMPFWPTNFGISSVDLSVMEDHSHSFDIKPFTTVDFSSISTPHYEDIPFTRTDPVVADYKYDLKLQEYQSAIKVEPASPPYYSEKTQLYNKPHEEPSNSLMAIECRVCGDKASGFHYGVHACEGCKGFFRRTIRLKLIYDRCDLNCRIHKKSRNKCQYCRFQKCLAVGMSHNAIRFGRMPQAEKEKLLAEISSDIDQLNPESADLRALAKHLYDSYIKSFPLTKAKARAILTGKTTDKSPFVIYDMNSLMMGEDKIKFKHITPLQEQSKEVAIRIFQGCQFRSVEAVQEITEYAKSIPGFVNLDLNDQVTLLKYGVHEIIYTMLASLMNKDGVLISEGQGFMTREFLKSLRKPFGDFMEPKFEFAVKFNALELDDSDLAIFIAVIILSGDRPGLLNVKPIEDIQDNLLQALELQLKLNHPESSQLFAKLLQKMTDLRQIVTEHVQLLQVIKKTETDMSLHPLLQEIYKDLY
Procedure, shortened: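 Compound treatment: 16 h, 37 C, HEK293 GeneBLAzer cells. Detection: CCF4, 2 h RT. Values: Hill-fit EC50, efficacy as % of 2 uM rosiglitazone.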

[5] = biological target: Peroxisome proliferator-activated receptor gamma (Homo sapiens) (UniProt P37231); test: qHTS assay for small molecule antagonists of peroxisome proliferator-activated receptor gamma signaling (AID 588537; active = well fitted inhibition curve with a large enough effect in the signal ratio, with a control signal flat, not every such curve was filed as active; the % refers to the signal ratio;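 note: reporter cells co-stimulated with 50 nM rosiglitazone agonist during compound treatment; % of control where 0% means no effect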)
Procedure, shortened: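 Read-out: CCF4 fluorescence (ex 405, em 460/530 nm) after 2 h at RT. Cells were HEK293 carrying a UAS-bla reporter and treated 16 h at 37 C with compound plus rosiglitazone (50 nM final). Normalized to rosiglitazone and DMSO.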

[6] = biological target: Vitamin D3 receptor (Homo sapiens) (UniProt P11473); test: qHTS assay for small molecule antagonists of vitamin D receptor signaling (AID 588541);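 note: receptor activated by calcitriol during compound treatment; series mostly up to about 77 µM; % is set by controls: 0 for no effect and ±100 for the full control effect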
Chain of Vitamin D3 receptor (Homo sapiens) (P11473 whole entry, looked up): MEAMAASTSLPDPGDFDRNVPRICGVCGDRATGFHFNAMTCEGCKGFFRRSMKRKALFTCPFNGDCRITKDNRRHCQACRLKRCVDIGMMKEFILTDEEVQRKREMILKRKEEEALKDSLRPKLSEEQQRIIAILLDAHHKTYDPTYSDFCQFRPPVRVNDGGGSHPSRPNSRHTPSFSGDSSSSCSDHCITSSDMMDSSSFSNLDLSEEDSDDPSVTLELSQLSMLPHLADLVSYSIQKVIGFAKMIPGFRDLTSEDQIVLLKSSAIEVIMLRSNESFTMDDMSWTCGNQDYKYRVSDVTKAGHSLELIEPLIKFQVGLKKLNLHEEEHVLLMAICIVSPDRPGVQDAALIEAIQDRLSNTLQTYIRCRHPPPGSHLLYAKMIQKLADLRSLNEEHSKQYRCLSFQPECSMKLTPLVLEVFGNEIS
Procedure, shortened: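 VDR-UAS-bla HEK293T cells in 2% charcoal-stripped FBS were stimulated with 1-alpha,25-dihydroxyvitamin D3 (3 nM final) plus compound for 16 h at 37 C. The beta-lactamase CCF4 readout was normalized to 50 nM agonist and DMSO, and Hill fits gave IC50.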

[7] = qHTS assay for small molecule agonists of retinoid X receptor alpha signaling (AID 588544); conditions: HEK293T RXRa-UAS-bla, beta-lactamase reporter, 18 h; 530 nm emission;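 for activation: 0% = DMSO basal wells and 100% = reference agonist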
[8] = biological target: Retinoic acid receptor RXR-alpha (Homo sapiens) (UniProt P19793); test: as above
Chain of Retinoic acid receptor RXR-alpha (Homo sapiens) (P19793 whole entry, looked up): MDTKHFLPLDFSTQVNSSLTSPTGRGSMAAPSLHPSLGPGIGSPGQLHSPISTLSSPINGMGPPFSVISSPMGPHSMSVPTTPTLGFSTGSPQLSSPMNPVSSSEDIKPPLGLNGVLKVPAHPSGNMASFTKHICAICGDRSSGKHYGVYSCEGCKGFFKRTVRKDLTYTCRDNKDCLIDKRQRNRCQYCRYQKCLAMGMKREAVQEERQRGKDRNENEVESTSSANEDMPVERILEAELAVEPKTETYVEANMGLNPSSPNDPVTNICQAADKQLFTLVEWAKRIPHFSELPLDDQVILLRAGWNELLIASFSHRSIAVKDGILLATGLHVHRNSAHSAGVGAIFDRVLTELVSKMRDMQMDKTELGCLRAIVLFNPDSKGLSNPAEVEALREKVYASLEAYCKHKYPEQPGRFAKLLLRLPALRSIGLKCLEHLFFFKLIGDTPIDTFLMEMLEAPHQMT

[9] = biological target: Thyroid hormone receptor beta (Homo sapiens) (UniProt P10828); test: qHTS assay for small molecule agonists of thyroid hormone receptor beta signaling (AID 588545)
Chain of Thyroid hormone receptor beta (Homo sapiens) (P10828 whole entry, looked up): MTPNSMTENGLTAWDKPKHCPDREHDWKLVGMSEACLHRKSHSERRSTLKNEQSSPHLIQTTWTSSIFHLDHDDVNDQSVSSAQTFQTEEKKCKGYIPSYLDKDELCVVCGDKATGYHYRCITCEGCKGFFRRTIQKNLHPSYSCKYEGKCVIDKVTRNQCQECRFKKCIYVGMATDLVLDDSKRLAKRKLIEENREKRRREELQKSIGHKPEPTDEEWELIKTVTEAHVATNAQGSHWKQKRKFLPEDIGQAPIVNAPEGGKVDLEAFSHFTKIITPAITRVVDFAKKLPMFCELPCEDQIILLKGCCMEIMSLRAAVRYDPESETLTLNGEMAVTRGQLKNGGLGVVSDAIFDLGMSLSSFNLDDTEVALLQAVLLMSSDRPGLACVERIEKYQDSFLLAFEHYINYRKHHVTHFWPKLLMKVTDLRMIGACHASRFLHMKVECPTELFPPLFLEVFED
Procedure, shortened: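 Cells (2500/well) were seeded, incubated 4 hrs at 37 C, dosed with a compound series, incubated 18 hrs, loaded with CCF4 dye for 2 hrs at RT, then read for fluorescence. Data were scaled between DMSO (0%) and 10 nM T3 (100%).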

[10] = qHTS assay for small molecule antagonists of retinoid X receptor alpha signaling (AID 588546; active = well fitted inhibition curve with a large enough effect in the signal ratio, with a control signal flat, not every such curve was filed as active; the % refers to the signal ratio;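 note: cells stimulated with 9-cis-retinoic acid as agonist; % is set by controls: 0 for no effect and ±100 for the full control effect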); conditions: HEK293T RXRa-UAS-bla, beta-lactamase ratio, antagonist mode; measured here: W530 green channel, cytotoxicity proxy
Procedure, shortened: (§1)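 Beta-lactamase reporter inhibition, read as CCF4 fluorescence ratio (ex 405, em 460/530 nm) after 2 h at RT. HEK293T UAS-bla cells, 2500/well, were stimulated with 9-cis-RA at 500 or 100 nM final alongside test compound for 18 h at 37 C.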

[11] = biological target: Retinoic acid receptor RXR-alpha (Homo sapiens) (UniProt P19793); test: as above; conditions: HEK293T RXRa-UAS-bla, beta-lactamase ratio, antagonist mode
Procedure, shortened: as §1

[12] = biological target: Thyroid hormone receptor beta (Homo sapiens) (UniProt P10828); test: qHTS assay for small molecule antagonists of thyroid hormone receptor beta signaling (AID 588547; active = well fitted inhibition curve with a large enough effect in the signal ratio, with a control signal flat, not every such curve was filed as active; the % refers to the signal ratio;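 note: cells stimulated with 0.4 nM T3 agonist during compound exposure; series mostly up to about 77 µM; % is set by controls: 0 for no effect and ±100 for the full control effect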); conditions: TR-UAS-bla HEK293, beta-lactamase ratio, antagonist mode, 18 h
Procedure, shortened: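 TR-UAS-bla GripTite HEK293 cells in 2% charcoal/dextran FBS medium; compounds 0.59 nM to 92 uM with T3 at 0.4nM final, 18 h at 37 C. Beta-lactamase read by CCF4 fluorescence (460/530 nm); Hill fits gave IC50 and efficacy.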

[13] = biological target: Luciferin 4-monooxygenase (Photinus pyralis) (UniProt P08659); test: Biochemical firefly luciferase enzyme assay for NPC (AID 624030; active = well fitted inhibition curve with a large enough effect; note: nearly all actives have a fitted effect of over 70% in size; note: potency is the fitted concentration of half-maximal effect)
Chain of Luciferin 4-monooxygenase (Photinus pyralis) (P08659 whole entry, looked up): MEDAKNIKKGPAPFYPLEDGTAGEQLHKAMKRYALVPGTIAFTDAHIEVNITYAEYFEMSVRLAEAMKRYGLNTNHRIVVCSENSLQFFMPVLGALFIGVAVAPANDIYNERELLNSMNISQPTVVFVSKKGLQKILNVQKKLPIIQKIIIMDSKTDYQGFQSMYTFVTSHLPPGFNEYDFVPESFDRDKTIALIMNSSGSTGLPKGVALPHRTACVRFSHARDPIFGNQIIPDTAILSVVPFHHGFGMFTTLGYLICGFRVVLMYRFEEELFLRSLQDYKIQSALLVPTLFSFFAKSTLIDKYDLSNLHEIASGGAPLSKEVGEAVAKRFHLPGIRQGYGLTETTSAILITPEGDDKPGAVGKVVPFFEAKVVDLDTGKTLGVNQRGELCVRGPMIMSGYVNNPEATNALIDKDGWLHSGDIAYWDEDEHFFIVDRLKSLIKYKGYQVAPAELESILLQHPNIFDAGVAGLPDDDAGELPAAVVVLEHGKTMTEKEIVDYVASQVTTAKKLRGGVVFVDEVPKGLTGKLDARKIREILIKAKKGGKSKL
Procedure, shortened: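 Purified P. pyralis luciferase at 10 nM in 50 mM Tris Acetate (final), luminescence read within 5 minutes of enzyme addition to compounds. Activity normalised to PTC124 versus DMSO; concentration-response curves classed by r2, magnitude and activity.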

[14] = biological target: Peroxisome proliferator-activated receptor delta (Homo sapiens) (UniProt Q03181); test: qHTS assay for small molecule agonists of peroxisome proliferator-activated receptor delta signaling (AID 588534);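 note: 0% = DMSO basal wells and 100% = positive control agonist at 10 µM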
Chain of Peroxisome proliferator-activated receptor delta (Homo sapiens) (Q03181 whole entry, looked up): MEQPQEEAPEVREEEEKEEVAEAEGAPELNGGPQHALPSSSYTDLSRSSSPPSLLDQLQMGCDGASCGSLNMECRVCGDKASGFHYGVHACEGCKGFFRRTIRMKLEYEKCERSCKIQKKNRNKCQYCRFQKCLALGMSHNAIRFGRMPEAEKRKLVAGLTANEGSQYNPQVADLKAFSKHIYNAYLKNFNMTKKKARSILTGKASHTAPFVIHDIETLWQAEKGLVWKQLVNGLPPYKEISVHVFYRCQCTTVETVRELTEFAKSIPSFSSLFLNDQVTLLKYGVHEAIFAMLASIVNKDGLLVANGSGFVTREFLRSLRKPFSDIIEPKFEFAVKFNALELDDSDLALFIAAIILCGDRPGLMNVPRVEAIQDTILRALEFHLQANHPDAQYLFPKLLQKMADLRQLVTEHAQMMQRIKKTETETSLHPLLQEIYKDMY
Procedure, shortened: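 Titration series tested in agonist mode on beta-lactamase reporter cells; 18 hrs at 37 C after a 5 hr pre-incubation. Readout: CCF4 fluorescence, 2 hrs RT. Hill equation gives EC50 and maximal response.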

[15] = biological target: Bile acid receptor (Homo sapiens) (UniProt Q96RI1); test: qHTS assay for small molecule antagonists of farnesoid X receptor signaling (AID 588526); note: % is set by controls: 0 for no effect and ±100 for the full control effect
Procedure, shortened: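 Antagonist mode: titrated compounds tested against chenodeoxycholic acid stimulation (normalized to 50 uM CDCA and DMSO) in GeneBLAzer HEK293T cells for 16 h. Beta-lactamase read by CCF4 fluorescence; IC50 from Hill fits.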

[16] = biological target: Voltage-gated inwardly rectifying potassium channel KCNH2 (Homo sapiens) (UniProt Q12809); test: qHTS Assay for Small Molecule Inhibitors of the Human hERG Channel Activity (AID 588834; active = well fitted inhibition curve with a large enough effect;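 note: potency is the fitted concentration of half-maximal effect; lower thallium flux fluorescence means stronger hERG block; nearly all actives have a fitted effect of over 50% in size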)
Procedure, shortened: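 Cells were infected with hERG-BacMam virus for 4 hrs at room temperature, grown overnight, then seeded at 2000/well. After dye loading and roughly 10 min compound treatment, thallium influx was triggered and fluorescence recorded.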

C=CCC1=C(C)C(OC(=O)C2C(C=C(C)C)C2(C)C)CC1=O (stereo not drawn)
inactive: activation [1] 7.39% and 8.42% | activation [2] 11.4% and 2.61% | Potency [3] | outcome [4] | Potency [5] | Potency [6] | Potency [8] | outcome [9] | max response [11] -8.71% and -26.3% | activity change % (negative = inhibition) [12] -24.8% and -17.8% | Potency [13]
-13.5% and -4.99%: max response [10]
-5.66%: max response [7]

CC(C)(C)c1ccc(O)c(O)c1
inactive: activation [1] 9.58% and -7.97% | outcome [14]

CCCCCC[C@H]1C(=O)O[C@H](C)[C@H](NC(=O)c2cccc(NC=O)c2O)C(=O)O[C@@H](C)[C@@H]1OC(=O)CC(C)C
inactive: activation [1] -3.37% | activation [2] -11.1% | outcome [9]

Nc1ccc(Cl)cc1N
11.5% and -1.67%: max response [10]
active: Potency [16] 39.8 µM | Potency [13] 3.32 µM
inactive: outcome [15] | activation [1] 0.723% | activation [2] 0.0302% and -3.42% | Potency [3] | outcome [4] | Potency [6] | Potency [8] | outcome [9] | max response [11] -1.75% and 0.323% | activity change % (negative = inhibition) [12] -20.8%
13.9%: max response [7]

C[C@]12C[C@H](O)[C@H]3[C@@H](CCC4=CC(=O)CC[C@@]43C)[C@@H]1CC[C@@H]2C(=O)CO
inactive: activation [1] -2.3% | outcome [14]

CCCCC(CC)COC(=O)c1ccc(N(C)C)cc1 (stereo not drawn)
inactive: activation [1] -1.15% and -5.13% | outcome [14]

S=c1[nH]c2ccccc2s1
inactive: activation [1] -0.945% and -0.0694% | outcome [14]
